# Experimental data as given in PubChem BioAssay AID1159580 (chemical genetic matrix, 2015).
# Values joined by “and” are separate entries in the source; they are usually repeats but may differ in a detail not shown here. Equal entries are not always repeated. Out of some 5,500 compounds screened, about 2,000 (36%) were called active. Roughly 18% stayed inconclusive and do not appear here. Some of the results follow. A number with no mark means an inactive call. No stated cut-off is given here; in the data, active means normalized growth mostly below about 0.91 (no sharp cut-off); inconclusive means no clear call, values can overlap the other calls; inactive means mostly above about 0.92.
# Experiment: chemical genetic growth profiling, strain panel (AID 1159580);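 further: tested at 20 µM; growth read once vehicle control cultures reached saturation at 30 °C; 1 = growth at the plate median or of vehicle wells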
# Conditions: S. cerevisiae deletion strains, growth OD
smiles,measurement,setting,value
Oc1cc2c(cc1O)C1c3ccc(O)c(O)c3OCC1(O)C2 (centres undefined),normalized growth,"locus YAL021C, strain ccr4, stronger effect = lower value",1
same,normalized growth,"locus YAL030W, strain snc1, stronger effect = lower value",1.01
same,normalized growth,"locus YBL061C, strain skt5, stronger effect = lower value",0.993
same,normalized growth,"locus YBR009C, strain hhf1, stronger effect = lower value",1
same,normalized growth,"locus YBR021W, strain FUR4, stronger effect = lower value",1.01
same,normalized growth,"locus YBR023C, strain chs3, stronger effect = lower value",0.995
same,normalized growth,"locus YBR171W, strain sec66, stronger effect = lower value",1.01
same,normalized growth,"locus YBR229C, strain ROT2, stronger effect = lower value",1
same,normalized growth,"locus YBR231C, strain swc5, stronger effect = lower value",0.956
same,normalized growth,"locus YBR279W, strain paf1, stronger effect = lower value",0.984
same,normalized growth,"locus YCL011C, strain gbp2, stronger effect = lower value",1.01
same,normalized growth,"locus YCL016C, strain dcc1, stronger effect = lower value",1
same,normalized growth,"locus YCL029C, strain bik1, stronger effect = lower value",0.997
same,normalized growth,"locus YCL069W, strain vba3, stronger effect = lower value",1.02
same,normalized growth,"locus YCR088W, strain abp1, stronger effect = lower value",1.02
same,normalized growth,"locus YDL005C, strain med2, stronger effect = lower value",1
same,normalized growth,"locus YDL035C, strain GPR1, stronger effect = lower value",0.973
same,normalized growth,"locus YDL040C, strain nat1, stronger effect = lower value",1.04
same,normalized growth,"locus YDL074C, strain BRE1, stronger effect = lower value",0.852
same,normalized growth,"locus YDL101C, strain DUN1, stronger effect = lower value",0.908
same,normalized growth,"locus YDL134C, strain PPH21, stronger effect = lower value",0.832 (active)
same,normalized growth,"locus YDL185W, strain tfp1, stronger effect = lower value",0.961
same,normalized growth,"locus YDL192W, strain arf1, stronger effect = lower value",0.997
same,normalized growth,"locus YDR001C, strain nth1, stronger effect = lower value",1.02
same,normalized growth,"locus YDR069C, strain doa4, stronger effect = lower value",0.936
same,normalized growth,"locus YDR101C, strain arx1, stronger effect = lower value",1.07
same,normalized growth,"locus YDR137W, strain rgp1, stronger effect = lower value",1.05
same,normalized growth,"locus YDR159W, strain sac3, stronger effect = lower value",1.03
same,normalized growth,"locus YDR162C, strain NBP2, stronger effect = lower value",0.821 (active)
same,normalized growth,"locus YDR195W, strain ref2",1.02
same,normalized growth,"locus YDR297W, strain sur2, stronger effect = lower value",1.01
same,normalized growth,"locus YDR318W, strain mcm21, stronger effect = lower value",0.99
same,normalized growth,"locus YDR334W, strain swr1, stronger effect = lower value",0.991
same,normalized growth,"locus YDR335W, strain msn5, stronger effect = lower value",0.996
same,normalized growth,"locus YDR388W, stronger effect = lower value",0.998
same,normalized growth,"locus YDR392W, strain spt3, stronger effect = lower value",0.991
same,normalized growth,"locus YDR502C, strain sam2, stronger effect = lower value",1.01
same,normalized growth,"locus YEL003W, strain gim4, stronger effect = lower value",1.01
same,normalized growth,"locus YEL037C, strain rad23, stronger effect = lower value",1.02
same,normalized growth,"locus YEL061C, strain CIN8 (second series), stronger effect = lower value",1.02
same,normalized growth,"locus YEL061C, strain CIN8, stronger effect = lower value",0.964
same,normalized growth,"locus YER015W, strain faa2, stronger effect = lower value",0.983
same,normalized growth,"locus YER016W, strain bim1, stronger effect = lower value",1.02
same,normalized growth,"locus YER110C, stronger effect = lower value",0.999
same,normalized growth,"locus YER111C, strain swi4, stronger effect = lower value",0.961
same,normalized growth,"locus YER155C, strain BEM2 (second series), stronger effect = lower value",1.02
same,normalized growth,"locus YER155C, strain BEM2, stronger effect = lower value",1.02
same,normalized growth,"locus YER167W, strain BCK2, stronger effect = lower value",1.04
same,normalized growth,"locus YFR010W, strain ubp6, stronger effect = lower value",0.983
same,normalized growth,"locus YGL078C, strain dbp3, stronger effect = lower value",0.972
same,normalized growth,"locus YGL086W, strain mad1, stronger effect = lower value",0.966
same,normalized growth,"locus YGL173C, strain kem1, stronger effect = lower value",0.985
same,normalized growth,"locus YGL227W, strain vid30, stronger effect = lower value",1.01
same,normalized growth,"locus YGL240W, strain doc1, stronger effect = lower value",1.04
same,normalized growth,"locus YGL248W, strain PDE1, stronger effect = lower value",0.893
same,normalized growth,"locus YGL253W, strain hxk2, stronger effect = lower value",1.01
same,normalized growth,"locus YGR078C, strain PAC10, stronger effect = lower value",0.916
same,normalized growth,"locus YGR135W, strain pre9, stronger effect = lower value",0.946
same,normalized growth,"locus YGR252W, strain gcn5, stronger effect = lower value",0.992
same,normalized growth,"locus YHR013C, strain ard1, stronger effect = lower value",0.987
same,normalized growth,"locus YHR027C, strain rpn1, stronger effect = lower value",0.98
same,normalized growth,"locus YHR030C, strain SLT2, stronger effect = lower value",1
same,normalized growth,"locus YHR079C, strain IRE1 (second series), stronger effect = lower value",1.01
same,normalized growth,"locus YHR079C, strain IRE1, stronger effect = lower value",1.01
same,normalized growth,"locus YHR094C, strain hxt1, stronger effect = lower value",1.01
same,normalized growth,"locus YHR129C, strain ARP1, stronger effect = lower value",0.912 (active)
same,normalized growth,"locus YHR142W, strain chs7, stronger effect = lower value",0.99
same,normalized growth,"locus YHR200W, strain rpn10, stronger effect = lower value",0.976
same,normalized growth,"locus YIL066C, strain RNR3, stronger effect = lower value",0.939
same,normalized growth,"locus YIL073C, strain SPO22, stronger effect = lower value",0.683
same,normalized growth,"locus YIL125W, strain kgd1, stronger effect = lower value",1
same,normalized growth,"locus YIR030C, strain dcg1, stronger effect = lower value",1.01
same,normalized growth,"locus YJL092W, strain hpr5, stronger effect = lower value",1.02
same,normalized growth,"locus YJL095W, strain BCK1 (second series), stronger effect = lower value",1.01
same,normalized growth,"locus YJL095W, strain BCK1, stronger effect = lower value",0.811 and 0.994
same,normalized growth,"locus YJL115W, strain asf1, stronger effect = lower value",1
same,normalized growth,"locus YJL129C, strain trk1, stronger effect = lower value",1.07
same,normalized growth,"locus YJL134W, strain LCB3, stronger effect = lower value",0.992
same,normalized growth,"locus YJL154C, strain vps35, stronger effect = lower value",1.02
same,normalized growth,"locus YJL164C, strain tpk1, stronger effect = lower value",0.991
same,normalized growth,"locus YJL166W, strain qcr8, stronger effect = lower value",0.991
same,normalized growth,"locus YJL168C, strain set2, stronger effect = lower value",0.984
same,normalized growth,"locus YJL187C, strain SWE1 (second series), stronger effect = lower value",0.856 (active)
same,normalized growth,"locus YJR043C, strain POL32, stronger effect = lower value",0.95
same,normalized growth,"locus YJR066W, strain TOR1, stronger effect = lower value",0.913
same,normalized growth,"locus YKL009W, strain mrt4, stronger effect = lower value",1.06
same,normalized growth,"locus YKL068W, stronger effect = lower value",0.983
same,normalized growth,"locus YKL085W, strain MDH1 (second series), stronger effect = lower value",0.977
same,normalized growth,"locus YKL085W, strain MDH1, stronger effect = lower value",0.977
same,normalized growth,"locus YKL160W, strain elf1, stronger effect = lower value",0.983
same,normalized growth,"locus YKR001C, strain vps1, stronger effect = lower value",1.03
same,normalized growth,"locus YKR026C, strain gcn3, stronger effect = lower value",1.01
same,normalized growth,"locus YKR091W, strain srl3, stronger effect = lower value",1.02
same,normalized growth,"locus YLL001W, strain dnm1, stronger effect = lower value",1.01
same,normalized growth,"locus YLL026W, stronger effect = lower value",1.01
same,normalized growth,"locus YLL041C, strain sdh2, stronger effect = lower value",1.03
same,normalized growth,"locus YLR027C, strain aat2, stronger effect = lower value",0.984
same,normalized growth,"locus YLR039C, strain RIC1, stronger effect = lower value",0.916
same,normalized growth,"locus YLR058C, strain SHM2, stronger effect = lower value",0.916
same,normalized growth,"locus YLR102C, strain apc9, stronger effect = lower value",0.998
same,normalized growth,"locus YLR113W, strain HOG1, stronger effect = lower value",1.07
same,normalized growth,"locus YLR221C, strain rsa3, stronger effect = lower value",0.986
same,normalized growth,"locus YLR258W, strain gsy2, stronger effect = lower value",1.02
same,normalized growth,"locus YLR262C, strain YPT6 (second series), stronger effect = lower value",0.979
same,normalized growth,"locus YLR268W, strain sec22, stronger effect = lower value",1.04
same,normalized growth,"locus YLR320W, strain mms22, stronger effect = lower value",0.999
same,normalized growth,"locus YLR330W, strain CHS5, stronger effect = lower value",0.974
same,normalized growth,"locus YLR342W, strain FKS1 (second series), stronger effect = lower value",0.696 (active)
same,normalized growth,"locus YLR342W, strain FKS1, stronger effect = lower value",0.979
same,normalized growth,"locus YLR357W, strain rsc2, stronger effect = lower value",0.907
same,normalized growth,"locus YLR370C, strain arc18, stronger effect = lower value",0.987
same,normalized growth,"locus YLR371W, strain rom2, stronger effect = lower value",0.932
same,normalized growth,"locus YLR384C, strain iki3, stronger effect = lower value",1
same,normalized growth,"locus YLR418C, strain cdc73, stronger effect = lower value",0.963
same,normalized growth,"locus YML016C, strain PPZ1, stronger effect = lower value",0.86 (active)
same,normalized growth,"locus YML032C, strain rad52, stronger effect = lower value",1.07
same,normalized growth,"locus YML120C, strain ndi1, stronger effect = lower value",1.04
same,normalized growth,"locus YML124C, strain tub3, stronger effect = lower value",1.02
same,normalized growth,"locus YMR058W, strain fet3, stronger effect = lower value",0.784 (active)
same,normalized growth,"locus YMR078C, strain ctf18, stronger effect = lower value",1.01
same,normalized growth,"locus YMR125W, strain sto1, stronger effect = lower value",1.05
same,normalized growth,"locus YMR129W, stronger effect = lower value",1.03
same,normalized growth,"locus YMR205C, strain PFK2, stronger effect = lower value",1.02
same,normalized growth,"locus YMR223W, strain ubp8, stronger effect = lower value",0.977
same,normalized growth,"locus YMR231W, strain pep5, stronger effect = lower value",0.995
same,normalized growth,"locus YMR307W, strain GAS1, stronger effect = lower value",0.784
same,normalized growth,"locus YNL067W, strain RPL9B, stronger effect = lower value",0.931
same,normalized growth,"locus YNL071W, strain lat1, stronger effect = lower value",1.01
same,normalized growth,"locus YNL153C, strain GIM3, stronger effect = lower value",0.908
same,normalized growth,"locus YNL183C, strain NPR1, stronger effect = lower value",0.907
same,normalized growth,"locus YNL209W, strain ssb2, stronger effect = lower value",0.958
same,normalized growth,"locus YNL233W, strain BNI4, stronger effect = lower value",0.911
same,normalized growth,"locus YNL248C, strain rpa49, stronger effect = lower value",0.995
same,normalized growth,"locus YNL250W, strain rad50, stronger effect = lower value",0.952
same,normalized growth,"locus YNL271C, strain bni1, stronger effect = lower value",0.988
same,normalized growth,"locus YNL298W, strain CLA4, stronger effect = lower value",0.991
same,normalized growth,"locus YNL307C, strain MCK1, stronger effect = lower value",0.996
same,normalized growth,"locus YNL322C, strain KRE1 (second series), stronger effect = lower value",1.01
same,normalized growth,"locus YNL322C, strain KRE1, stronger effect = lower value",0.902 (active)
same,normalized growth,"locus YNR049C, strain mso1, stronger effect = lower value",1.02
same,normalized growth,"locus YNR052C, strain pop2, stronger effect = lower value",0.954
same,normalized growth,"locus YOL006C, strain TOP1, stronger effect = lower value",0.585
same,normalized growth,"locus YOL012C, strain htz1",0.422
same,normalized growth,"locus YOL147C, strain pex11, stronger effect = lower value",1.01
same,normalized growth,"locus YOR001W, strain rrp6, stronger effect = lower value",0.991
same,normalized growth,"locus YOR061W, strain CKA2, stronger effect = lower value",0.945
same,normalized growth,"locus YOR069W, strain VPS5, stronger effect = lower value",0.953
same,normalized growth,"locus YOR070C, strain gyp1, stronger effect = lower value",0.965
same,normalized growth,"locus YOR080W, strain dia2, stronger effect = lower value",1.01
same,normalized growth,"locus YOR083W, strain WHI5, stronger effect = lower value",0.971
same,normalized growth,"locus YOR106W, strain vam3, stronger effect = lower value",0.985
same,normalized growth,"locus YOR136W, strain idh2, stronger effect = lower value",1.02
same,normalized growth,"locus YOR144C, strain elg1, stronger effect = lower value",1.01
same,normalized growth,"locus YOR184W, strain ser1, stronger effect = lower value",1.09
same,normalized growth,"locus YOR231W, strain MKK1, stronger effect = lower value",1.01
same,normalized growth,"locus YOR265W, strain rbl2, stronger effect = lower value",1
same,normalized growth,"locus YOR270C, strain vph1, stronger effect = lower value",1.05
same,normalized growth,"locus YOR290C, strain snf2, stronger effect = lower value",0.997
same,normalized growth,"locus YOR316C, strain cot1, stronger effect = lower value",0.996
same,normalized growth,"locus YPL051W, strain arl3, stronger effect = lower value",0.929
same,normalized growth,"locus YPL078C, strain atp4, stronger effect = lower value",1.02
same,normalized growth,"locus YPL106C, strain sse1, stronger effect = lower value",0.957
same,normalized growth,"locus YPL240C, strain hsp82, stronger effect = lower value",1.02
same,normalized growth,"locus YPL256C, strain CLN2, stronger effect = lower value",1.02
same,normalized growth,"locus YPR119W, strain clb2, stronger effect = lower value",1.01
same,normalized growth,"locus YPR141C, strain kar3, stronger effect = lower value",0.982
same,normalized growth,"locus YPR163C, strain tif3, stronger effect = lower value",1.01
same,normalized growth,"locus YPR167C, strain met16, stronger effect = lower value",1.01
same,normalized growth,"strain wtn01, stronger effect = lower value",1.02
